Records with an inconclusive call do not appear. A call without a number means that no potency is given here. A number with no mark means an inactive call. Calls of active or inactive are those of the source. Calls come from the whole dose curve; as a rule, active = well fitted curve in the direction sought with a large enough effect; inconclusive = small, poorly fitted or top-dose-only effect, or another doubt; inactive = no such curve, though single readings can be large; an effect the other way counts as inactive or inconclusive.
Experiments:
[1] = molecular target: Rap guanine nucleotide exchange factor 3 (Homo sapiens) (UniProt O95398); experiment: Confirmatory qHTS for antagonist of cAMP-regulated guanine nucleotide exchange factor 3 (EPAC1) (AID 1645880); note: nearly all actives have a fitted effect of over 55% in size; note: potency is the fitted concentration of half-maximal effect
Summary of the method: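 Nucleotide exchange uses 100 nM EPAC1, 250 nM RAP1B-BODIPY-GDP and 50 uM GDP, with compounds in a concentration-titration series. After 5 min at room temperature, fluorescence (480 nm ex/540 nm em) is read every 5 min for 30 min. Data are normalized to control ATA and DMSO.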

[2] = molecular target: Rap guanine nucleotide exchange factor 3 (Homo sapiens) (UniProt O95398); experiment: Confirmatory qHTS for agonist of cAMP-regulated guanine nucleotide exchange factor 3 (EPAC1) (AID 1645881); note: nearly all actives have a fitted effect of over 75% in size; note: potency is the fitted concentration of half-maximal effect;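 for activation: EPAC1 catalysed release of BODIPY-GDP from Rap1B seen as fluorescence loss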
[3] = molecular target: Rap guanine nucleotide exchange factor 4 (Homo sapiens) (UniProt Q8WZA2); experiment: Confirmatory qHTS for agonist of cAMP-regulated guanine nucleotide exchange factor 4 (EPAC2) (AID 1645884);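 note: nucleotide exchange releases bodipy-GDP from Rap1 and this lowers its fluorescence; nearly all actives have a fitted effect of over 65% in size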; note: potency is the fitted concentration of half-maximal effect
[4] = molecular target: Rap guanine nucleotide exchange factor 4 (Homo sapiens) (UniProt Q8WZA2); experiment: Confirmatory qHTS for antagonist of cAMP-regulated guanine nucleotide exchange factor 4 (EPAC2) (AID 1645885); note: nearly all actives have a fitted effect of over 25% in size; note: potency is the fitted concentration of half-maximal effect
[5] = molecular target: Rap guanine nucleotide exchange factor 3 (Homo sapiens) (UniProt O95398); experiment: Counterscreen qHTS for antagonist of cAMP-regulated guanine nucleotide exchange factor 3 (EPAC1) (AID 1645888);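 note: fluorescence loss as bound BODIPY-GDP is released from Rap1B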
Summary of the method: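 Rap1B–BODIPY-GDP (250 nM) with 50 uM GDP; compounds pin-transferred to 9.74 nM–152 uM final (activator) or from 7.32 nM upwards (inhibitor). Fluorescence Ex/Em 480/540 nm read at 5 and 30 min, then after adding cAMP or buffer, at room temperature.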

Sequence of Rap guanine nucleotide exchange factor 4 (Homo sapiens) (Q8WZA2 whole entry, looked up): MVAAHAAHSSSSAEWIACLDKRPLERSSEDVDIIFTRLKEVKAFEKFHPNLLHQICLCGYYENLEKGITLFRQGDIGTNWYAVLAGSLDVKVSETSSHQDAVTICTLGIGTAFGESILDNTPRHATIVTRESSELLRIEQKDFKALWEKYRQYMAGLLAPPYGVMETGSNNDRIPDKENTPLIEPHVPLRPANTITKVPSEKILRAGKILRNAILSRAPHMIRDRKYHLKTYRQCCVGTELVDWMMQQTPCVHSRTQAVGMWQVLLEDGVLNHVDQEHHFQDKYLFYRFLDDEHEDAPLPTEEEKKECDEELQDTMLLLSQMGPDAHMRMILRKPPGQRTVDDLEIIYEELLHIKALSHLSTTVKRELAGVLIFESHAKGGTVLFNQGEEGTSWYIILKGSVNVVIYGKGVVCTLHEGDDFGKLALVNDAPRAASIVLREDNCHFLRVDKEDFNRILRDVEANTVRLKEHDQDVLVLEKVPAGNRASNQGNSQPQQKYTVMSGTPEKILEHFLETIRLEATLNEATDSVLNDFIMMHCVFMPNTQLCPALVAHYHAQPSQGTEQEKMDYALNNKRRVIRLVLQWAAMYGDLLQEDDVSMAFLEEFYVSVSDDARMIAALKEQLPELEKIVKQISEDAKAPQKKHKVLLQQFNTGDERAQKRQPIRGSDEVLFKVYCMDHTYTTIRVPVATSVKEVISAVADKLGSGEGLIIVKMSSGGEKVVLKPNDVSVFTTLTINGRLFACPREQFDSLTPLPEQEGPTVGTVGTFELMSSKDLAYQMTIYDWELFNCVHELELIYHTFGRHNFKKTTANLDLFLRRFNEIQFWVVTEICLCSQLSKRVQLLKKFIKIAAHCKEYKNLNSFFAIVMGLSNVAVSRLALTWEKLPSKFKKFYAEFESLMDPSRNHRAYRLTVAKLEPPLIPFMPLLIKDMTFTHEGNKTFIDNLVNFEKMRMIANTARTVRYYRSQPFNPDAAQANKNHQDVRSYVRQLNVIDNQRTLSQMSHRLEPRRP
Sequence of Rap guanine nucleotide exchange factor 3 (Homo sapiens) (O95398 whole entry, looked up): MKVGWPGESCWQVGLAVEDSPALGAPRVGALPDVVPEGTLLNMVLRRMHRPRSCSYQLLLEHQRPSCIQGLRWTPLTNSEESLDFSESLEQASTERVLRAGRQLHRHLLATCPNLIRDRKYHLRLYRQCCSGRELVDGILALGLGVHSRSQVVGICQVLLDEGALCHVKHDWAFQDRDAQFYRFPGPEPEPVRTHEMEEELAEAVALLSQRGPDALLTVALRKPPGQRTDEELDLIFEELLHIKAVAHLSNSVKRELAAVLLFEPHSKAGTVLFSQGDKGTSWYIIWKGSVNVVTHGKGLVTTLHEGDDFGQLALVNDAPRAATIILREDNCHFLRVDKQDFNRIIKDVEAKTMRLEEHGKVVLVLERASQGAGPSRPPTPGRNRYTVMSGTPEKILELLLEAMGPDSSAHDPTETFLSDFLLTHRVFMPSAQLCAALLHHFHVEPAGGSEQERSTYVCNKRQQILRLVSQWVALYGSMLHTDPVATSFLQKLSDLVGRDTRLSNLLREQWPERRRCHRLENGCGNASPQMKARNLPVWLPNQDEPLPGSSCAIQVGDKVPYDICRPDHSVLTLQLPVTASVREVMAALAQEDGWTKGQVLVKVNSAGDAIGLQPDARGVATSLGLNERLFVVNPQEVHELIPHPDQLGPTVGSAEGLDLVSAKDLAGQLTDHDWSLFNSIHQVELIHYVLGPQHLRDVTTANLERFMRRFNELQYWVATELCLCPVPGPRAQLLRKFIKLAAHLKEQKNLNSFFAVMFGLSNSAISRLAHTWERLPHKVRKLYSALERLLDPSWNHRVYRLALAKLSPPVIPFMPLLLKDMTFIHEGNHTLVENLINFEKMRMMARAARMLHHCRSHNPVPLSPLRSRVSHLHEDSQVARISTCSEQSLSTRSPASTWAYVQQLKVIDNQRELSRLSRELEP

Row | Structure (SMILES) | Potency [1] | Potency [2] | Potency [3] | Potency [4] | Potency [5] | activation [3] | activity change, negative = inhibition [5] | outcome [4]
1 | N#C/C(=C\c1ccc(O)c([N+](=O)[O-])c1)c1nc2ccccc2s1 | 33.8 µM (active) | inactive | inactive | inactive | inactive | – | – | –
2 | NNc1nc2c(Cl)cccc2s1 | inactive | inactive | inactive | 95.3 µM (active) | inactive | – | – | –
3 | CCN(CC)c1ccc2cc(-c3nnc(-c4ccccc4)o3)c(=O)oc2c1 | inactive | 15.8 µM (active) | 15.8 µM (active) | 4.26 µM (active) | inactive | – | – | –
4 | C[C@H]1CN([C@@H](C)CO)C(=O)c2cccc(NS(=O)(=O)c3ccc(Cl)cc3)c2O[C@@H]1CN(C)CC1CCCCC1 | inactive | inactive | – | inactive | – | 0% [at 17.1 µM, percent relative to cAMP agonist control] | 0.127% [at 30.8 µM] | –
5 | CCOc1cc(S(=O)(=O)N(CC)CC)ccc1Cl | inactive | inactive | – | inactive | – | 7.51% [at 17.1 µM, percent relative to cAMP agonist control] | -20.8% [at 30.8 µM] | –
6 | Cc1ccc(C)c(COC(=O)c2cc(S(=O)(=O)N3CCCCC3)ccc2N2CCOCC2)c1 | inactive | inactive | inactive | inactive | inactive | – | – | –
7 | Cc1cccc(-n2nc(C)c(C(=O)Nc3cc(C)ccc3C)c2-n2cccc2)c1 | inactive | inactive | inactive | inactive | inactive | – | – | –
8 | CC(C)[C@H](NC(=O)NCCc1ccc(F)cc1)C(=O)O | inactive | inactive | – | inactive | – | 8.32% [at 17.1 µM, percent relative to cAMP agonist control] | -8.58% [at 30.8 µM] | –
9 | NS(=O)(=O)c1ccc(Nc2nc3ccccc3nc2NS(=O)(=O)c2cccc([N+](=O)[O-])c2)cc1 | 75.7 µM (active) | inactive | inactive | inactive | inactive | – | – | –
10 | CCOC(=O)CSc1ccc2nnc(-c3ccccc3)n2n1 | inactive | inactive | – | inactive | – | 7.87% [at 17.1 µM, percent relative to cAMP agonist control] | -6.6% [at 30.8 µM] | –
11 | CCCCCNC(=O)C(c1cc2ccccc2o1)n1c(=O)c(-c2ccco2)nc2ccccc21 (stereo not given) | 16.9 µM (active) | inactive | inactive | 10.7 µM (active) | inactive | – | – | –
12 | CC(C)OC(=O)/C(=C/c1ccc2c(c1)c1ccccc1n2C)NC(=O)c1ccccc1 | inactive | inactive | inactive | inactive | inactive | – | – | –
13 | COCOCCn1cc(CN2CCS(=O)(=O)N(Cc3ccc(-c4ccc(C)cc4)cc3)C(CC(C)C)C2=O)nn1 (stereo not given) | inactive | inactive | – | inactive | – | 9.16% [at 17.1 µM, percent relative to cAMP agonist control] | 15.6% [at 30.8 µM] | –
14 | O=C(/C=C/c1ccc2c(c1)OCO2)Nc1cc(S(=O)(=O)N2CCOCC2)ccc1N1CCOCC1 | inactive | inactive | inactive | inactive | inactive | – | – | –
15 | CCCC1C2CN(C(C)C)CC=C2C(C#N)=C(N)C1(C#N)C#N (stereo not given) | 37.9 µM (active) | 35.5 µM (active) | 56.2 µM (active) | 33.8 µM (active) | inactive | – | – | –
16 | CC(C)OP(=O)(c1ccc(N(C)C)cc1)C(Nc1ccccc1)c1ccccc1 (stereo not given) | inactive | inactive | inactive | inactive | inactive | – | – | –
17 | C=CCn1c(NC(=O)c2ccccc2Cl)c(C#N)c2nc3ccccc3nc21 | 35.5 µM (active) | inactive | – | 3.01 µM (active) | – | -3.42% [at 17.1 µM, percent relative to cAMP agonist control] | -7.8% [at 30.8 µM] | –
18 | COc1cc(NC(=S)NCCC(c2ccccc2)c2ccccc2)cc(OC)c1 | inactive | inactive | – | inactive | – | 6.66% [at 17.1 µM, percent relative to cAMP agonist control] | 11% [at 30.8 µM] | –
19 | Cc1ccc(NC(=O)c2ccc(Cl)cc2Cl)c(C(=O)c2ccccc2)c1 | inactive | inactive | inactive | – | inactive | – | – | inactive [at 12.7 µM]
20 | CCOc1c(Cl)cc(Cl)cc1CNCCSc1nnnn1C | inactive | inactive | inactive | inactive | inactive | – | – | –
21 | COC(CNC(=O)c1ccc2c3c(onc13)-c1ccccc1C2=O)OC | inactive | 50.1 µM (active) | 100 µM (active) | inactive | inactive | – | – | –
22 | Cc1ccc(C)c(-n2c3nc(=O)[nH]c(=O)c-3cc3cc([N+](=O)[O-])ccc32)c1 | 47.8 µM (active) | inactive | inactive | inactive | inactive | – | – | –
23 | Cc1cn([C@H]2C[C@H](O)[C@@H](CCC(=O)NCc3ccc4c(c3)OCO4)O2)c(=O)[nH]c1=O | inactive | inactive | inactive | inactive | inactive | – | – | –
24 | O=C(CCc1ccc(O)c(O)c1)N/N=C/c1cc2c(cc1[N+](=O)[O-])OCO2 | 23.9 µM (active) | inactive | inactive | inactive | inactive | – | – | –

Row | Structure (SMILES) | Potency [1] | Potency [2] | Potency [3] | Potency [4] | Potency [5] | activation [3] | activity change, negative = inhibition [5] | outcome [4]
25 | CCC(C(=O)OC)n1c(-c2ccccc2)nc2ccccc2c1=O (stereo not given) | inactive | inactive | inactive | 19 µM (active) | inactive | – | – | –
26 | COc1cccc(CN2C(=O)C3(SCC(=O)N3c3ccc(F)cc3)c3ccccc32)c1 (stereo not given) | inactive | inactive | inactive | inactive | inactive | – | – | –
27 | Cc1ccc(-c2cc(C(=O)Nc3ccc4c(c3)OCCO4)c3ccccc3n2)cc1 | inactive | inactive | – | inactive | – | 9.86% [at 17.1 µM, percent relative to cAMP agonist control] | 3.98% [at 30.8 µM] | –
28 | COc1ccc(C(=O)NCC2(c3ccccc3)CCCC2)c(OC)c1 | inactive | inactive | – | inactive | – | -2.19% [at 17.1 µM, percent relative to cAMP agonist control] | -13.7% [at 30.8 µM] | –
29 | CC(C)(C)NC(=O)NC(=O)CN1CCc2ccccc21 | inactive | inactive | – | inactive | – | 4.54% [at 17.1 µM, percent relative to cAMP agonist control] | 5.54% [at 30.8 µM] | –
30 | COc1ccc(Br)cc1CN(C)C(=O)c1ccccc1OCc1c(C)noc1C | inactive | inactive | inactive | inactive | inactive | – | – | –
31 | Cc1cc(C)c(OCC(=O)Nc2ccccc2N2CCCCC2)c(C)c1 | inactive | inactive | inactive | inactive | inactive | – | – | –
32 | N#Cc1c(NC(=O)c2ccc(Br)o2)n(-c2ccccc2)c2nc3ccccc3nc12 | 50.1 µM (active) | inactive | – | inactive | – | 1.83% [at 17.1 µM, percent relative to cAMP agonist control] | -1.68% [at 30.8 µM] | –
33 | Cc1ccc(C(=O)c2cn(Cc3ccccc3)c3nc(C)ccc3c2=O)cc1 | inactive | inactive | inactive | inactive | inactive | – | – | –
34 | COc1ccc(OC)c(/C=C2\SC(=S)N(NS(=O)(=O)c3ccc(C)cc3)C2=O)c1 | 30.1 µM (active) | inactive | inactive | 47.8 µM (active) | inactive | – | – | –
35 | CC1CCc2c(sc(NC(=O)Cc3ccccc3)c2C(=O)Nc2ccc(Cl)cc2)C1 (stereo not given) | inactive | inactive | inactive | inactive | inactive | – | – | –
36 | CC(C)(CNC(=O)Cc1ccc(NS(=O)(=O)c2cccc(C(F)(F)F)c2)cc1)N1CCOCC1 | inactive | inactive | – | inactive | – | 1.17% [at 17.1 µM, percent relative to cAMP agonist control] | 10.3% [at 30.8 µM] | –
37 | CCOc1cc(CNc2ccc(O)cc2)cc(Br)c1OCc1ccccc1 | 75.7 µM (active) | inactive | inactive | – | inactive | – | – | inactive [at 12.7 µM]
38 | CNc1ccc(Br)cc(C(=O)/C=C/c2ccc(Cl)cc2Cl)c1=O | 12 µM (active) | inactive | inactive | inactive | inactive | – | – | –
39 | CCNC(=O)C1(C)CCN(C(=O)c2ccc(C(=O)OC)cc2)C1 (stereo not given) | inactive | inactive | inactive | inactive | inactive | – | – | –
40 | COCCn1c(SCC(=O)Nc2ccc3c(c2)CCC3)nc2ccccc2c1=O | inactive | inactive | – | inactive | – | -0.521% [at 17.1 µM, percent relative to cAMP agonist control] | -10.3% [at 30.8 µM] | –
41 | COC(=O)c1cc2oc(C)cc2n1Cc1c(C)cc(C)cc1C | inactive | inactive | inactive | inactive | inactive | – | – | –
42 | Cc1ccc(S(=O)(=O)N2[C@@H](c3ccc(Br)cc3)C(C(=O)O)=CC[C@H]2c2ccc(C(C)C)cc2)cc1 | 16.9 µM (active) | inactive | inactive | inactive | inactive | – | – | –
43 | COC(=O)c1c(NC(=O)c2c(OC)cccc2OC)sc2c1CCCC2 | inactive | inactive | inactive | inactive | inactive | – | – | –
44 | O=C(COC(=O)Cc1ccc(Cl)cc1)Nc1ccc2[nH]c(=O)[nH]c2c1 | inactive | inactive | – | inactive | – | -3.41% [at 17.1 µM, percent relative to cAMP agonist control] | -14.8% [at 30.8 µM] | –
45 | Cc1ccc(NC(=O)c2ccc(Cl)c(S(=O)(=O)N3CCc4ccccc43)c2)nc1 | inactive | inactive | inactive | inactive | inactive | – | – | –
46 | COc1cccc(C(=O)C2=NN(C(C)=O)CC2c2ccco2)c1 (stereo not given) | inactive | inactive | inactive | inactive | inactive | – | – | –
47 | O=C(OCC(=O)N1CCCC1=O)c1cc(Cl)ccc1O | inactive | inactive | inactive | inactive | inactive | – | – | –
48 | O=C1C(=Cc2cn(-c3ccccc3)nc2-c2ccc(OCc3ccccc3)cc2)SC(=S)N1CCS(=O)(=O)O | 33.8 µM (active) | inactive | inactive | inactive | inactive | – | – | –

— PubChem BioAssay (NCATS)
